Reference: the supplement of paper PMC10849652
The full data set covers some 7,900 targets. This sample favours those with a hit. About 0.6% of all pairs of compound and target were hits. Unmarked numbers belong to inactive results.

Assays:
Experiment in all cases: log2 fold change, soluble protein after heating vs DMSO (PISA); higher = thermal stabilisation; K562 cells, 10 uM, 30 min; active = over 0.2 and 3.5 SD of the protein, either way, in both replicates (recomputed)
[1] = compound: Cc1ccc(NC(=O)c2ccc(CN3CC[C@H](N(C)C)C3)c(C(F)(F)F)c2)cc1Nc1nccc(-c2cncnc2)n1 [bafetinib]
Procedure, shortened: (§1)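 K562 cells at 2×10^6 cells/mL were treated for 30 min with 10 μM compound, and aliquots were heated for 3 min over 48°C-58°C before pooling. Extraction used PBS with 0.5% NP-40 at 4°C, and soluble protein was the supernatant after 21,000xg for 90 min, measured by TMTpro 16plex LC-MS/MS with channel sums equalised. Thermal stability values, relative to control samples and from duplicates, are log2 fold changes.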

[2] = compound: Cc1cccc(CC(=O)N2CCc3c2ccc(-c2cn(C)c4ncnc(N)c24)c3F)n1
Procedure, shortened: as §1

[3] = compound: Cc1cn(-c2cc(NC(=O)c3ccc(C)c(Nc4nccc(-c5cccnc5)n4)c3)cc(C(F)(F)F)c2)cn1 [nilotinib]
Procedure, shortened: as §1

[4] = compound: Cc1nc(Nc2n[nH]c3c2CN(C(=O)N[C@H](CN(C)C)c2ccccc2)C3(C)C)c2sccc2n1
Procedure, shortened: as §1

[5] = compound: Cc1nc(Nc2ncc(C(=O)Nc3c(C)cccc3Cl)s2)cc(N2CCN(CCO)CC2)n1 [dasatinib]
Procedure, shortened: as §1

[6] = compound: Cc1ncc(-c2ccnc(Nc3ccc(S(C)(=O)=O)cc3)n2)n1C(C)C
Procedure, shortened: as §1

[7] = compound: Cn1cc(-c2ccc3c(c2)CCN3C(=O)Cc2cccc(C(F)(F)F)c2)c2c(N)ncnc21
Procedure, shortened: as §1

[8] = compound: Cn1cc(-c2ccc3nnc(C(F)(F)c4ccc5ncccc5c4)n3n2)cn1
Procedure, shortened: as §1

[9] = compound: Cn1cncc1[C@@](N)(c1ccc(Cl)cc1)c1ccc2c(c1)c(-c1cccc(Cl)c1)cc(=O)n2C [tipifarnib]
Procedure, shortened: as §1

[10] = compound: FC(F)(F)c1ccc(/C=C/c2nc(COc3ccc(CCCCn4ccnn4)cc3)co2)cc1 [mubritinib]
Procedure, shortened: as §1

UniProt Q8TCG2, sequence (Q8TCG2 whole entry, looked up): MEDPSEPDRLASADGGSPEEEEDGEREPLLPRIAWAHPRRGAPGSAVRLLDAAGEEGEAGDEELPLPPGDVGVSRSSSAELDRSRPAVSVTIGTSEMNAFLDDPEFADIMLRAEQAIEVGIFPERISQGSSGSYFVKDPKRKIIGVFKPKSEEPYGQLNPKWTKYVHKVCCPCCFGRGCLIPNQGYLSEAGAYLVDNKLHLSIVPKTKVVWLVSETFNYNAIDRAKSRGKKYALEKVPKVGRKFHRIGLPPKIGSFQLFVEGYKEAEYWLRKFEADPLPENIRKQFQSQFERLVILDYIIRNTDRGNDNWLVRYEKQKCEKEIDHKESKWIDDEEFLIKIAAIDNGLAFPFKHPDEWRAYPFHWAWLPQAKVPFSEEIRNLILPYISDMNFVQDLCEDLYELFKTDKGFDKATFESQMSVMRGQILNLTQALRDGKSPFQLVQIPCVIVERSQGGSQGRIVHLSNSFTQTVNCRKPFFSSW
UniProt P14618, sequence (P14618 whole entry, looked up): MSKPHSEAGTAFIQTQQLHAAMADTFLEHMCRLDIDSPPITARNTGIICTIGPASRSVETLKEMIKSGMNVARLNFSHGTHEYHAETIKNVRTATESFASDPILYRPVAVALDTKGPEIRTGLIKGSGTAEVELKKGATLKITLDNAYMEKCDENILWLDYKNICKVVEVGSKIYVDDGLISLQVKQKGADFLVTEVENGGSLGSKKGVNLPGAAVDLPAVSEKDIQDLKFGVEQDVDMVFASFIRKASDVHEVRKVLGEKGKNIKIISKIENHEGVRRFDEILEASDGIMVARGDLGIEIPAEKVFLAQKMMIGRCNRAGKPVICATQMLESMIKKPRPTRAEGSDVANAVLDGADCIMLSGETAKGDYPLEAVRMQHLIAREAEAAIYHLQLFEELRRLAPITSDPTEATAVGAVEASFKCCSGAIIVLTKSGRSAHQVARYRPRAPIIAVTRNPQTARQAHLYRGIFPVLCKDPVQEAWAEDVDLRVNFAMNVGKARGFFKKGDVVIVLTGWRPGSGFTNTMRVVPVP
UniProt Q5THK1, sequence (Q5THK1 whole entry, looked up): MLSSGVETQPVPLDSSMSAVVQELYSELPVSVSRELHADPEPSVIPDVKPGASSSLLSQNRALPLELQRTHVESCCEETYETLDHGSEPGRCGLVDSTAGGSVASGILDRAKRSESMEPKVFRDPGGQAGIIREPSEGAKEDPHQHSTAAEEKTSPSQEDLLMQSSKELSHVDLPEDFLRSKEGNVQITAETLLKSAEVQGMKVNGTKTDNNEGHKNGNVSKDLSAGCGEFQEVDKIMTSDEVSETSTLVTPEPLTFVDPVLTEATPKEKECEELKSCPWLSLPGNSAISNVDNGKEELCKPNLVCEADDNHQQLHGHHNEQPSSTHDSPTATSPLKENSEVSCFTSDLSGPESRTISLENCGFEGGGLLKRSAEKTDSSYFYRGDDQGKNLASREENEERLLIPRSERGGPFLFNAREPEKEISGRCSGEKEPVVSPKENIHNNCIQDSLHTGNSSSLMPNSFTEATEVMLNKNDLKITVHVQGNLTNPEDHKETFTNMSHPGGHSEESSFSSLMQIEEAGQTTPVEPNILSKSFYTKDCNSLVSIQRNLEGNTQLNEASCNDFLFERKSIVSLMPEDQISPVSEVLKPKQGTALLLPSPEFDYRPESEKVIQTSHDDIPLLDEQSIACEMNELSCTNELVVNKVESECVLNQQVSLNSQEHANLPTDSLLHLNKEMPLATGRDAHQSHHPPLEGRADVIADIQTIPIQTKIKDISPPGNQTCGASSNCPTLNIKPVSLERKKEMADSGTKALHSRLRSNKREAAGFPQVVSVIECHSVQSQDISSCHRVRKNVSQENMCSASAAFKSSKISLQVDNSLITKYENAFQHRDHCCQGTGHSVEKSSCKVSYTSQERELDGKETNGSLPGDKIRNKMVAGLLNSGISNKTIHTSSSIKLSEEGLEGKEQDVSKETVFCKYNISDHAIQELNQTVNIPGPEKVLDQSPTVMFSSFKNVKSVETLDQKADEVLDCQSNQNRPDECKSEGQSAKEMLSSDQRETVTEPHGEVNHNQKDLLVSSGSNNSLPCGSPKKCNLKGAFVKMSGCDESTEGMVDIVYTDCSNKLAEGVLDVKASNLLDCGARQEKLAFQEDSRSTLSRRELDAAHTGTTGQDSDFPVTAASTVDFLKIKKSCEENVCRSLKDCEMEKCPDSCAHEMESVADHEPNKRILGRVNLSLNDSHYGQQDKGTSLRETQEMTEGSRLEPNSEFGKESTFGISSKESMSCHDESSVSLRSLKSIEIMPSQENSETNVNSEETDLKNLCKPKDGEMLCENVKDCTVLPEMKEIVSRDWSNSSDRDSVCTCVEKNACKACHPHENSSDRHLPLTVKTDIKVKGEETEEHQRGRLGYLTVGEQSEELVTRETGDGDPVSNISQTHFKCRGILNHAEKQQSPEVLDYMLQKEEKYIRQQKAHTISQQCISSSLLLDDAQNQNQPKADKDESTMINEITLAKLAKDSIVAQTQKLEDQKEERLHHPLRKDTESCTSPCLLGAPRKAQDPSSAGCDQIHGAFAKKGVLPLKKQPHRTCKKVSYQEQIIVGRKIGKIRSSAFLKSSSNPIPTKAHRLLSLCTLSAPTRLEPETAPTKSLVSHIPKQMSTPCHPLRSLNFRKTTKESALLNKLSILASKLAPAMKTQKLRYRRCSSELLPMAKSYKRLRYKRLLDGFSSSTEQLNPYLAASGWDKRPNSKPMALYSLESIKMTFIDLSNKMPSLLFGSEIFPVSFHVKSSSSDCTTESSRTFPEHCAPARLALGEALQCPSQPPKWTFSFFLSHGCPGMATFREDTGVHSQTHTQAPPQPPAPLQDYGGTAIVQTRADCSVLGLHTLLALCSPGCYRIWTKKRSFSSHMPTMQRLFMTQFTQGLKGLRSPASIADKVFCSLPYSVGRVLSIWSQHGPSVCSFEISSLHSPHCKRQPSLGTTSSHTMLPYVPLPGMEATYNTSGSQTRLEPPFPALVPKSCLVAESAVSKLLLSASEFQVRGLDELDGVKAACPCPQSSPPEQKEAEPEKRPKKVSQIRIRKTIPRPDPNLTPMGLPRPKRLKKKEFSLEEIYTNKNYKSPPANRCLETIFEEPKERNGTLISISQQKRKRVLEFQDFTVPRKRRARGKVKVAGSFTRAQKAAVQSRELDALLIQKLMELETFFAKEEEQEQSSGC
UniProt Q9UHX1, sequence (Q9UHX1 whole entry, looked up): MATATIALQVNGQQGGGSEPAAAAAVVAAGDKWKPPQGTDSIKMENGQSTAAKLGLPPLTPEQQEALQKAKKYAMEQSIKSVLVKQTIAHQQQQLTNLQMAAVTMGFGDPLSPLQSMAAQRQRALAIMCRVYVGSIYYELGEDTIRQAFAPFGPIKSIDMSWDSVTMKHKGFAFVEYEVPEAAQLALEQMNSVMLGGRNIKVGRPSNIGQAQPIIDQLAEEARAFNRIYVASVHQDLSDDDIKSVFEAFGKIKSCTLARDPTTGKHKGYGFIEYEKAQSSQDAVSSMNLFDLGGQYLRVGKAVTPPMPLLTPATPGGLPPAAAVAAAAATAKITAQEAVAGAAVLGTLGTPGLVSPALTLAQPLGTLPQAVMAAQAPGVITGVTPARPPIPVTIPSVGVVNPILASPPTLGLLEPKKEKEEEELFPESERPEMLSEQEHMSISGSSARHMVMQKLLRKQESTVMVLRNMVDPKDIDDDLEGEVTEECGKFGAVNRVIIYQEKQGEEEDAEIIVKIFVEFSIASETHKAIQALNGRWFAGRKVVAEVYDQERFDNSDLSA
UniProt P0CG38, sequence (P0CG38 whole entry, looked up): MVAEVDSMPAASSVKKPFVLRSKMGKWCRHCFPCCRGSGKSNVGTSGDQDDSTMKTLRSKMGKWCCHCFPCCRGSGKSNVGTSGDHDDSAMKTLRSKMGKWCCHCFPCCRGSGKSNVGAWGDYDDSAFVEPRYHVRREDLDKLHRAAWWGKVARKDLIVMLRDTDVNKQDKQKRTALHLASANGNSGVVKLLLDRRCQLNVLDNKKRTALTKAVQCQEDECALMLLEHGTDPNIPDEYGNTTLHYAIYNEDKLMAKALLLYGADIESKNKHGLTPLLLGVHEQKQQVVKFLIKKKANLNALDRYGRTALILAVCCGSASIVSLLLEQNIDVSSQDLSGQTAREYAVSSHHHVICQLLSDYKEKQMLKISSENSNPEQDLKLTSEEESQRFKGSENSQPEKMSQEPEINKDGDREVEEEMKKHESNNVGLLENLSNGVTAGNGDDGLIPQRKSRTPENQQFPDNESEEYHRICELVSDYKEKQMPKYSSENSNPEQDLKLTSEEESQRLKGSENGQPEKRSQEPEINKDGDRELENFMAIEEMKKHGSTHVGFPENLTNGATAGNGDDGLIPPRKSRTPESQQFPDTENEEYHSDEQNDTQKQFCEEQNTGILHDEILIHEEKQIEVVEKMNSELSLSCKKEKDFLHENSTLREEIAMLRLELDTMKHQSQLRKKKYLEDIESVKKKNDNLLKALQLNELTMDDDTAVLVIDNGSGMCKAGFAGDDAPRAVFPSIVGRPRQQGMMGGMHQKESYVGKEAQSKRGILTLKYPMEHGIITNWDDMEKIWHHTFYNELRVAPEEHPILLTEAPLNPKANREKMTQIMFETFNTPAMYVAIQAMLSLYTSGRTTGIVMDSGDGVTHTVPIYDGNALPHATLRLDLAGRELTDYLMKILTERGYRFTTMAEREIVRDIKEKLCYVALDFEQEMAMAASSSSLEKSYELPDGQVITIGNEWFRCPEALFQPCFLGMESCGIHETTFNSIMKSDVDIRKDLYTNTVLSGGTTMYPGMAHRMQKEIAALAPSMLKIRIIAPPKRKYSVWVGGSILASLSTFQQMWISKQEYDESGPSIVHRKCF
UniProt P28065, sequence (P28065 whole entry, looked up): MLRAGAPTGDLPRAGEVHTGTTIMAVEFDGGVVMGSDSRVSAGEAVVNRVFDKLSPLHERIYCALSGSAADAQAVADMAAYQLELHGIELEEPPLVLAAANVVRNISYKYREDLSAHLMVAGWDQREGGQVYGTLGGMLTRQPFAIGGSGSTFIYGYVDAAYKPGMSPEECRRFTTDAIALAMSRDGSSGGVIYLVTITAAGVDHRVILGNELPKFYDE

Target	log2 fold change [1]	log2 fold change [2]	log2 fold change [3]	log2 fold change [4]	log2 fold change [5]	log2 fold change [6]	log2 fold change [7]	log2 fold change [8]	log2 fold change [9]	log2 fold change [10]
PARP1 (UniProt P09874)	0.05	-0.009	-0.028	-0.112	-0.245	0.178	0.026	0.131	-0.117	0.044
PPP2R5B (UniProt Q15173)	0.006	-0.057	-0.187	0.095	-0.047	-0.042			-0.067	-0.023
PUF60 (UniProt Q9UHX1)	0.077	-0.04	-0.022	-0.703 (active)	-0.085	-0.001	0.008	-0.046	-0.034	0.024
PCBP2 (UniProt F8VRH0)	0.293	-0.039	-0.347	-0.215	-0.146	-0.009	0.112		0.067	0.129
PRG4 (UniProt Q92954)	-0.095	0.104	-0.05	0.065	0	0.258	0.203	0.068		-0.016
POTEI (UniProt P0CG38)	-0.052	-0.02	0.046	-0.049	0.087	0.043	-0.005	-0.003	-0.019	0.004
PARG (UniProt Q86W56)	0.166	0.118	0.004	-0.123	-0.162	-0.025	0.093	-0.015	-0.061	0.061
PARP16 isoform 3 (UniProt Q8N5Y8)	0.096	-0.005	-0.034	-0.019	-0.009	0.053	0.011		-0.092	0.089
PCNT (UniProt O95613)	-0.227	-0.324	-0.117	0.045	0.085	-0.002	-0.076	0.107	0.127	-0.004
PI4K2B (UniProt Q8TCG2)	-0.084	0	0.124	-0.052	-0.101	-0.167	0.11	0.146		0.053
PATL1 (UniProt Q86TB9)	-0.007	0.034			-0.032		0.08	-0.013	0.039	-0.04
PRUNE1 (UniProt Q86TP1)	-0.037	0.045	-0.051	-0.054	-0.178	0.082	-0.045	-0.045	-0.122	-0.056
POLA2 (UniProt Q14181)	-0.038	0.058	-0.036	-0.072	-0.101	-0.02	0.022	0.001	-0.04	0.041
PKM (UniProt P14618)	-0.023	-0.012	-0.011	-0.004	0.024	-0.009	0.015	0.006	0.005	0.035
PRKCE (UniProt Q02156)	0.001	0.02	-0.024	-0.335 (active)	-0.118	0.004	0.051		-0.049	0.052
PRR14L (UniProt Q5THK1)		-0.156	-0.027	-0.044		-0.007	0.019		-0.039	
PLCXD1 (UniProt Q9NUJ7)	-0.642 (active)							-0.099		
PDIK1L (UniProt Q8N165)	0.166		-0.026	0.578 (active)	-0.081	-0.037	0.05	0.13	-0.152	0.034

Target	log2 fold change [1]	log2 fold change [2]	log2 fold change [3]	log2 fold change [4]	log2 fold change [5]	log2 fold change [6]	log2 fold change [7]	log2 fold change [8]	log2 fold change [9]	log2 fold change [10]
PPP2R5C isoform 2 (UniProt Q13362)	0.046							0.037		-0.057
PSMC1 (UniProt G3V4X1)		-0.579	-0.195	0.042		-0.046	0.066		0.479	
PTEN isoform 2 (UniProt P60484)		0.158						-0.087	-0.212	
PUF60 isoform 2 (UniProt Q9UHX1)	-0.089				-0.173		0.043	-0.103	-0.159	-0.257
PSMB9 (UniProt P28065)	-0.22	-0.122					0.054		0.03	
PCBP2 (UniProt F8VZX2)	0.029		0.029	-0.112	-0.144	0.049	-0.022	-0.196		-0.153
POLR2C (UniProt P19387)	0.012		-0.042	0.073	-0.031	0.3 (active)	0.003	-0.06	-0.081	-0.097
PIAS4 (UniProt Q8N2W9)		0			-0.116			0.313	0.002	0.199
PHC3 isoform 7 (UniProt Q8NDX5)	0.222		-0.187	0.01		0	0.018		-0.016	0.191
PRKX (UniProt P51817)	-0.039									0.108
PIM1 isoform 2 (UniProt P11309)		-0.263								0.721
PRKD3 (UniProt O94806)	-0.011	-0.231			-0.258		-0.079	0.006		-0.062
POLB (UniProt P06746)		-0.081	-0.103	-0.134	-0.04	0.009	0.143	-0.133	0.043	
PSMA3 (UniProt H0YJ03)					0.133		0.036	-0.017	0.02	
PCF11 (UniProt O94913)	-0.099	0.078					-0.095	0.007	0.168	0.179
PSMA3 (UniProt G3V4X5)	0.159							0.174	0.067	
PHRF1 (UniProt Q9P1Y6)								0.084	0.159	-0.099
